The source made the active and inactive calls. The rule behind the calls is not given here.
Target: Apoptosis regulator Bcl-2 (Homo sapiens) (UniProt P10415)
Test: inhibitors of Bim-Bcl-2 binding, confirmation, biochemical, dose response, multiplexed HTS hits (AID 2075)

Sequence of Apoptosis regulator Bcl-2 (Homo sapiens) (P10415 whole entry, looked up): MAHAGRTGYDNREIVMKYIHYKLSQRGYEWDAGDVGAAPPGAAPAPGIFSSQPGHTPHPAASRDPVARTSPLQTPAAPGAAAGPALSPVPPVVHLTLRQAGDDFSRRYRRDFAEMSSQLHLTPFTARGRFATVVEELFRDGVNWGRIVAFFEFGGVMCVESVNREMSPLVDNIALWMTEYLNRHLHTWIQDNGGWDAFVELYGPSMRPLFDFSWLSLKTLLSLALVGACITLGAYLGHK

O=C1NC(=O)C(=Cc2ccc(-c3cc(Cl)ccc3[N+](=O)[O-])o2)C(=O)N1
outcome: inactive
